Data on 40 molecules can be found in the supplement of paper PMC9023506.

Where a name gives a salt, the structure may show the parent alone.

In this assay the test system is Danio rerio larvae (5 dpf). As to the kind of experiment: optomotor response to green moving lines, difference vs DMSO (percentage points (treated minus DMSO)); higher = more of the behaviour than the DMSO vehicle control. Conditions: 10 µM; exposure time: 3 h pre-incubation + 3 h imaging. The procedure: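 5-dpf wild-type zebrafish larvae were imaged in 96-well plates. They were treated with 190 Tocris FDA-approved drugs at 10 µM (1 µl/ml DMSO) for 3 h before and 3 h during imaging at 28.5 °C, 48 larvae per drug. Automated image analysis gave % time moving and optomotor responses. Values are drug group mean minus DMSO vehicle mean (n=844), in percentage points, for 10 behaviours.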
Take `CCOc1nc2cccc(C(=O)O)c2n1Cc1ccc(-c2ccccc2-c2nnn[nH]2)cc1` [Candesartan]: the “optomotor response to green moving lines” value was 0.689. With `CC(C)[C@H]1CC[C@H](C(=O)N[C@H](Cc2ccccc2)C(=O)O)CC1` [Nateglinide], the “optomotor response to green moving lines” value was 4.02. With `CCOc1cc(CC(=O)N[C@@H](CC(C)C)c2ccccc2N2CCCCC2)ccc1C(=O)O` [Repaglinide] the figure was 4.27.

For `Cc1ccc(NC(=O)c2ccc(CN3CCN(C)CC3)cc2)cc1Nc1nccc(-c2cccnc2)n1` [Imatinib mesylate], the “optomotor response to green moving lines” value is -13.4. With `NS(=O)(=O)Cc1noc2ccccc12` [Zonisamide] the figure was 8.43; with `CCCCc1nc(Cl)c(CO)n1Cc1ccc(-c2ccccc2-c2nnn[nH]2)cc1` [Losartan potassium], -0.568. As for `Cc1ccccc1C(=O)Nc1ccc(C(=O)N2CCCC(O)c3cc(Cl)ccc32)c(C)c1` (stereo not given) [Tolvaptan], the figure is 10.3; as for `OCc1cc(C(O)CNCCCCCCOCCCCc2ccccc2)ccc1O` (stereo not given) [Salmeterol xinafoate], -6.89; as for `Cc1cccc(C)c1OCC(C)N` (stereo not given) [Mexiletine hydrochloride], -1.17. Regarding `Nc1nc2c(ncn2COCCO)c(=O)[nH]1` [Acyclovir], the “optomotor response to green moving lines” value came out at 0.472. With `NC(=O)OCC(COC(N)=O)c1ccccc1` [Felbamate] the figure was -9.03. As for `Nc1cccc2c1CN(C1CCC(=O)NC1=O)C2=O` (stereo not given) [Lenalidomide], the figure is 7.44; as for `CCCC1O[C@@H]2C[C@H]3[C@@H]4CCC5=CC(=O)C=C[C@]5(C)[C@H]4[C@@H](O)C[C@]3(C)[C@]2(C(=O)CO)O1` (stereo not given in full) [Budesonide], 0.891. Regarding `Cc1ccsc1C(=CCCN1CCC[C@@H](C(=O)O)C1)c1sccc1C` [Tiagabine hydrochloride], the “optomotor response to green moving lines” value was 8.59. With `CCCN(CCC)S(=O)(=O)c1ccc(C(=O)O)cc1` [Probenecid] the figure was 10.3; with `CC#C[C@]1(O)CC[C@H]2[C@@H]3CCC4=CC(=O)CCC4=C3[C@@H](c3ccc(N(C)C)cc3)C[C@@]21C` [Mifepristone], 11; with `OCCOCCN1CCN(C2=Nc3ccccc3Sc3ccccc32)CC1` [Quetiapine hemifumarate], 10.3. As for `CC(CCc1ccc(O)cc1)NCCc1ccc(O)c(O)c1` (stereo not given) [Dobutamine hydrochloride], the figure is 4.26. For the molecule `CCOC(=O)C1=C(COCCN)NC(C)=C(C(=O)OC)C1c1ccccc1Cl` (stereo not given) [Amlodipine besylate], the “optomotor response to green moving lines” value was -4.86. As for `O=C(Nc1c(Cl)cncc1Cl)c1ccc(OC(F)F)c(OCC2CC2)c1` [Roflumilast], the figure is -11.7.

Consider `C#C[C@]1(O)CC[C@H]2[C@@H]3CCC4=CC(=O)CC[C@@H]4[C@H]3CC[C@@]21CC` [Levonorgestrel], for which the “optomotor response to green moving lines” value worked out at 5.26. Consider `CCC(C)(C)C(=O)O[C@H]1C[C@@H](C)C=C2C=C[C@H](C)[C@H](CC[C@@H]3C[C@@H](O)CC(=O)O3)[C@H]21` [Simvastatin], for which the “optomotor response to green moving lines” value was 4.17. With `O=C1CCc2cc(OCCCCc3nnnn3C3CCCCC3)ccc2N1` [Cilostazol] the figure was 3.44. As for `NS(=O)(=O)c1cc(C(=O)O)c(NCc2ccco2)cc1Cl` [Furosemide], the figure is -6.99; as for `CCc1ccc(CCOc2ccc(CC3SC(=O)NC3=O)cc2)nc1` (stereo not given) [Pioglitazone hydrochloride], -7.6. With `Cc1cc2c(s1)Nc1ccccc1N=C2N1CCN(C)CC1` [Olanzapine] the figure was 8.6; with `C[C@H]1C[C@@H]2[C@H]([C@@H](O)C[C@@]3(C)[C@H]2CC[C@]3(O)C(=O)CO)[C@@]2(C)C=CC(=O)C=C12` [Methylprednisolone], 5.3. In the case of `O=C(c1ccc(OCCN2CCCCC2)cc1)c1c(-c2ccc(O)cc2)sc2cc(O)ccc12` [Raloxifene hydrochloride], the “optomotor response to green moving lines” value was -7.74. As for `NS(=O)(=O)c1cc2c(cc1Cl)NC(C1CC3C=CC1C3)NS2(=O)=O` (stereo not given) [Cyclothiazide], the figure is 0.907; as for `CN[C@H]1CC[C@@H](c2ccc(Cl)c(Cl)c2)c2ccccc21` [Sertraline hydrochloride], -6.64. As for `CC(=O)O[C@]1(C(C)=O)CC[C@H]2[C@@H]3C=C(C)C4=CC(=O)CC[C@]4(C)[C@H]3CC[C@@]21C` [Megestrol Acetate], the figure is -2.03; as for `CC(C)N(CCCCOCC(=O)NS(C)(=O)=O)c1cnc(-c2ccccc2)c(-c2ccccc2)n1` [Selexipag], -4.69. As for `Cc1ccc(N(CC2=NCCN2)c2cccc(O)c2)cc1` [Phentolamine Mesylate], the figure is 5.31; as for `N#Cc1ccc(C(c2ccc(C#N)cc2)n2cncn2)cc1` [Letrozole], 6.3. As for `COc1cc(N)c(Cl)cc1C(=O)NC1CCN(CCCOc2ccc(F)cc2)CC1OC` (stereo not given) [Cisapride], the “optomotor response to green moving lines” value amounted to 5.81. Take `Nc1nc2[nH]cc(CCc3ccc(C(=O)N[C@@H](CCC(=O)O)C(=O)O)cc3)c2c(=O)[nH]1` [Pemetrexed]: the “optomotor response to green moving lines” value worked out at 8.22. With `CC(C)(C(=O)O)c1ccc(C(O)CCCN2CCC(C(O)(c3ccccc3)c3ccccc3)CC2)cc1` (stereo not given) [Fexofenadine hydrochloride] the figure was 3.69.

Regarding `CC(=O)S[C@@H]1CC2=CC(=O)CC[C@]2(C)[C@H]2CC[C@@]3(C)[C@@H](CC[C@@]34CCC(=O)O4)[C@H]12` [Spironolactone], the “optomotor response to green moving lines” value is 3.9. As for `CCCc1nc2c(C)cc(-c3nc4ccccc4n3C)cc2n1Cc1ccc(-c2ccccc2C(=O)O)cc1` [Telmisartan], the figure is -3.99; as for `CCOC(=O)N1CCC(=C2c3ccc(Cl)cc3CCc3cccnc32)CC1` [Loratidine], -5.38.
